Hits are enriched below; roughly 2.8% of the tested compounds scored in any of these assays.
Peg3 prom inh: reduces Peg3 promoter-driven luciferase expression in HeLa. 360,000 compounds, 1.7% hits. HeLa PEG-Prom luciferase reporter, luminescence, overnight. AID 588405. inhibition, % at 20 µM;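 active means inhibition of at least 50% at 20 µM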
KKLEB cytotox: reduces viability of KKLEB cystic fibrosis airway cells; KKLEB CF airway cells viability, ATPlite luminescence, overnight; stronger effect = lower value; cells stimulated with P. aeruginosa culture filtrate; activity change (cytotoxicity), % at 5 µM; 360,000 compounds, 0.36% hits;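 active means corrected activity change at or below -50% at 5 µM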
B2AR ag: human beta-2 adrenergic receptor agonism by FAP; Am2.2-beta2AR cells, FAP receptor internalization, flow cytometry; response, % (test concentration not listed); 340,000 compounds, 0.43% hits; AID 504454;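 active means response above a set limit, near 3 SD of response in nonfluorescent compounds, cut at about 42% in these data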
Target sequence (P07550 whole entry, looked up): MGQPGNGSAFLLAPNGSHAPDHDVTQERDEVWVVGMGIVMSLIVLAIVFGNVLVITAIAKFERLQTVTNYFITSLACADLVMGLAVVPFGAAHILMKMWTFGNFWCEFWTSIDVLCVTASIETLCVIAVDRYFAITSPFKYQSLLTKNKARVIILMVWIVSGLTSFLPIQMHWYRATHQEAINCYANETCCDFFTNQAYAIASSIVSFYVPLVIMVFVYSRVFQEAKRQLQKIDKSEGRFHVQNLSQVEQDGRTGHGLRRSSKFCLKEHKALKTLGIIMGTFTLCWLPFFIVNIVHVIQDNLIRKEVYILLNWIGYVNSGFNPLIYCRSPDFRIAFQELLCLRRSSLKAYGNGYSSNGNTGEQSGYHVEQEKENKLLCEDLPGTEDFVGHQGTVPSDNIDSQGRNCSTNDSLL
HIF-2a inh: HIF-2a inhibition; AID 624352; 786-0 RCC cells HIF-2a reporter, luciferase luminescence, overnight; 360,000 compounds, 0.72% hits; inhibition, % at 18.8 µM;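 active means inhibition of the luminescence signal of 40% or more relative to plate controls, in a single-dose primary screen at 18.75 µM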
CF NFkB block: blocks PAF-induced NF-kB reporter in cystic fibrosis cells | KKLEB NF-kB-GFP reporter, GFP fluorescence overnight | AID 588850 | 360,000 compounds, 0.86% hits | inhibition, % at 5 µM;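 active means at least 50% inhibition at 5 µM, scaled per plate between neutral and stimulator controls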;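 further: PAF is a Pseudomonas aeruginosa culture filtrate used as stimulus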
TRPM1 prom inh: reduces MITF-dependent TRPM1 promoter luciferase signal | 330,000 compounds, 0.83% hits | inhibition, % at 12.5 µM | SK-MEL-5 TRPM1 promoter luciferase, 24 h | AID 488899;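 active means mean inhibition across replicates of 60% or more, whatever share of single replicates reaches that level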
Each line names hits and unclear results; the compound was inactive in the other large screens.

N#CCSc1nc2cc(C(=O)N3CCCC3)ccc2c(=O)n1Cc1ccccc1	none
Cc1cc(/C=C2/C(=N)N3C(c4ccccc4)=CSC3=NC2=O)c(C)n1-c1ccc(Cl)cc1	none
Cc1ccc(S(=O)(=O)N2CCN(CC(=O)N/N=C\c3ccc(Cl)c([N+](=O)[O-])c3)CC2)cc1	Peg3 prom inh 69
Cc1ccccc1NC(=O)c1cccc2nc3ccccc3nc12	TRPM1 prom inh 66
COc1cccc(C(O)c2ncc(-c3cccc4ccccc34)[nH]2)c1 (stereo unspecified)	none (no result: B2AR ag, TRPM1 prom inh)
Cc1ccc(S(=O)(=O)N(C)C)cc1NC(=O)COc1ccccc1C(=O)Nc1ccccc1	Peg3 prom inh 60
CC(C)c1ccc(/C=C2\SC(=S)N(CCC(=O)N3CCCCC3CCO)C2=O)cc1 (stereo unspecified)	HIF-2a inh 86, TRPM1 prom inh 76
CCOC(=O)c1ccc(NC(=O)c2nc(S(=O)(=O)Cc3ccccc3)ncc2Cl)cc1	Peg3 prom inh 109.6, KKLEB cytotox -65.8, HIF-2a inh 88.5, CF NFkB block 95.1, TRPM1 prom inh 77.8
CC1(C)Cc2c(c(-c3ccco3)nc3sc4c(NCCN5CCOCC5)ncnc4c23)CO1	none
CCc1ccc(N2C=C(C(=O)OC)C(c3ccccc3F)C(C#N)=C2N)cc1 (stereo unspecified)	none (no result: Peg3 prom inh, KKLEB cytotox, B2AR ag, CF NFkB block, TRPM1 prom inh)
Cc1cc(O)c(-c2cc(C(=O)Nc3ccc(S(=O)(=O)N4CCOCC4)cc3)[nH]n2)cc1C	Peg3 prom inh 59.6
Cc1ccccc1OCCOC(=O)c1cc(S(=O)(=O)N2CCOCC2)ccc1C	none (no result: B2AR ag, TRPM1 prom inh)
CCc1nc2c(OCC3COc4ccccc4O3)cccn2c1N(C)C(=O)c1cccc(OC)c1 (stereo unspecified)	none (no result: B2AR ag, TRPM1 prom inh)
CCOC(=O)N1CCN(C(=O)c2ccc3c(c2)N(C)C(=O)/C(=C\c2ccc(OCC)c(OC)c2)S3)CC1	Peg3 prom inh 52.6
CC(=O)Nc1ccc(Br)c2ccccc12	none
COc1cc(NC(=O)c2cccc3c(-c4cccnc4)coc23)cc(OC)c1OC	Peg3 prom inh 99 (no result: B2AR ag, TRPM1 prom inh)
COC(=O)CC1(c2cccc3ccccc23)C(=O)c2ccccc2C1=O	HIF-2a inh 78
CC(=O)NC(c1ccc(C)cc1)c1cc([N+](=O)[O-])c2cccnc2c1O (stereo unspecified)	Peg3 prom inh 54
CC(Oc1ccccc1F)C(=O)NNC(=O)Cc1ccc(S(=O)(=O)N2CCOCC2)s1 (stereo unspecified)	none
O=C1c2ccccc2C(c2nnnn2Cc2ccccc2)N1CCc1ccccc1F (stereo unspecified)	none (no result: Peg3 prom inh, KKLEB cytotox, B2AR ag, CF NFkB block, TRPM1 prom inh)
Cc1cn([C@H]2C[C@H](O)[C@@H](/C=C/C(=O)NCc3cccc4ccccc34)O2)c(=O)[nH]c1=O	KKLEB cytotox -52, CF NFkB block 81 (no result: B2AR ag, TRPM1 prom inh)
CCOC(=O)c1ccc(N=Nc2c(C)[nH]n(-c3ccccc3)c2=O)cc1	none
CCC(=O)NC(c1ccc(C)cc1)c1cc([N+](=O)[O-])c2cccnc2c1O (stereo unspecified)	Peg3 prom inh 53
O=C(CCS(=O)(=O)c1ccccc1)Nc1nc2cc3c(cc2s1)OCO3	none
O=C(/C=C/Nc1ccc(Br)cc1F)c1ccco1	KKLEB cytotox -65
O=C(COC(=O)c1ccccc1)NCc1ccco1	KKLEB cytotox -94
C=CC(=O)N1C/C(=C/c2ccc(F)cc2)C(=O)/C(=C\c2ccc(F)cc2)C1	Peg3 prom inh 107, KKLEB cytotox -69, B2AR ag 48, HIF-2a inh 82, CF NFkB block 91, TRPM1 prom inh 96
Cc1ccc(C)c(N2N=C(C(=O)OCc3nnc(-c4ccccc4Br)o3)CCC2=O)c1	none (no result: B2AR ag, TRPM1 prom inh)
Nc1nc(N)c2cc(Sc3ccc(Cl)cc3)ccc2n1	Peg3 prom inh 104 (no result: B2AR ag, TRPM1 prom inh)
O=C1/C(=C\c2ccc(Cl)c(Cl)c2)CN(C(=O)CCN2CCOCC2)C/C1=C/c1ccc(Cl)c(Cl)c1	Peg3 prom inh 98.1, KKLEB cytotox -78.1, B2AR ag 51.8, HIF-2a inh 93.8, CF NFkB block 90.1, TRPM1 prom inh 117.5
Clc1ccc(OCCN2CCOCC2)cc1Cl	none
CN(C(=O)COC(=O)c1ccc[nH]c1=O)C1CCCCC1	none
O=C(C[C@H]1C(=O)N(c2ccccc2)C[C@@H]1Cc1ccccc1)Nc1ccccc1	none (no result: B2AR ag, TRPM1 prom inh)
O=c1[nH]c(Nc2nc3ccccc3o2)nc2c1CCCC2	Peg3 prom inh 57.8
C[C@@H]1CC2=C(C(=O)OC(C)(C)O2)[C@H](c2ccc(F)cc2)O1	none (no result: Peg3 prom inh, KKLEB cytotox, B2AR ag, CF NFkB block, TRPM1 prom inh)
C=CCn1c(SCC(=O)N(C(C)CC)C2CCS(=O)(=O)C2)nc2ccccc2c1=O (stereo unspecified)	none
Cc1ccc(S(=O)(=O)N(C)c2cc(S(=O)(=O)N3CCOCC3)c(C)cc2C)cc1	none
CCCCNC(=O)c1ccc2nc(CC)c(N(C)Cc3cccs3)n2c1	none (no result: B2AR ag, TRPM1 prom inh)
O=C(N[C@@H](Cc1ccccc1)C(=O)CCl)OCc1ccccc1	Peg3 prom inh 70, B2AR ag 47, TRPM1 prom inh 96
CCn1c2ccccc2nc2cc3c(cc21)c(Cl)c(=O)c1ccccc13	Peg3 prom inh 62.0, HIF-2a inh 53.5, CF NFkB block 81.1 (no result: B2AR ag, TRPM1 prom inh)
COC(=O)[C@]12CCCCC=C1N(CCC1=CCCCC1)C(=O)[C@H](CC(=O)NCCCN1CCCC1=O)C2	none (no result: Peg3 prom inh, KKLEB cytotox, B2AR ag, CF NFkB block, TRPM1 prom inh)
COc1cccc(NC(=O)CSc2nc3c(sc4ccccc43)c(=O)n2CCCN2CCCC2)c1	Peg3 prom inh 94, TRPM1 prom inh 98
Cc1cc(CSc2ccccc2)ccc1NC(=O)c1ccc(Cl)c([N+](=O)[O-])c1	Peg3 prom inh 64
N#Cc1ccc(Nc2nc(-c3ccccc3)c(C(=O)c3ccccc3)s2)cc1	Peg3 prom inh 61 (no result: B2AR ag, TRPM1 prom inh)
COc1cc(CNC(=O)c2cc(-c3cc(Cl)ccc3OC)n[nH]2)cc(OC)c1	none (no result: B2AR ag, TRPM1 prom inh)
CCOc1cccc(-c2cnc3cccnn23)c1	none (no result: B2AR ag, TRPM1 prom inh)
Cc1cc(C)c2nc(NNC(=O)c3cc(-c4cccs4)nc4ccccc34)sc2c1	Peg3 prom inh 51.7
CCOC(=O)C1CCN(c2cc3c(cc2NC(=O)c2ccccc2Cl)n(C)c(=O)n3C)CC1	none
COc1cccc2c1C(=O)c1c(O)c3c(c(O)c1C2=O)CC(O)(C(C)=O)CC3OC1CC(O)C(O)C(C)O1 (stereo unspecified)	TRPM1 prom inh 77.3
COc1cccc(NC(=O)C2(C)CCN2C(=O)Cc2cccc3ccccc23)c1 (stereo unspecified)	none (no result: B2AR ag, TRPM1 prom inh)
NC(=O)N/N=C/c1ccc(N2CCOCC2)s1	Peg3 prom inh 52
CCCCCCCCCCCCCCCC[N+](C)(C)CCN(Cc1ccc(OC)cc1)c1ncccn1	Peg3 prom inh 105, HIF-2a inh 86, TRPM1 prom inh 103
CCOC(=O)C[C@@H]1OC[C@H](C)N1S(=O)(=O)c1ccc(C)cc1	none (no result: Peg3 prom inh, KKLEB cytotox, B2AR ag, CF NFkB block, TRPM1 prom inh)
